Test results: PubChem BioAssay (EPA / NIEHS)
Records with an inconclusive call do not appear. More than one record can exist for a structure, and the calls need not agree. Active and inactive are the calls of the source. How the source made its calls: active means hit-call score of the fitted dose curve at least 0.9, where 1 is the maximum; inconclusive means response in the unintended direction; inactive means score below 0.9. Where a SMILES comes first, the peptide text is derived from it. [ ]: non-standard residue; d: D form. pGlu = O=C1CC[C@@H](C(=O)O)N1

Assay: TOX21_p53_BLA_p5_viability: Viability Assessment in the Tox21 HCT-116 p53 Agonism Beta-lactamase Assay, Phase 5 (AID 2283600)
How it was run: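 HCT-116 p53 beta-lactamase reporter cells, 4000/well, were exposed to compound (pin transfer, 217-fold dilution) for 16 hours at 37C. Cellular ATP was read by CellTiter-Glo luminescence after 30 min at room temperature.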

SMILES | outcome | AC50
CC[C@H](C)[C@H](NC(=O)[C@H](Cc1ccccc1)NC(=O)[C@H](C)NC(=O)[C@H](CC(=O)O)NC(=O)[C@H](CCCCN)NC(=O)[C@H](CO)NC(=O)[C@@H]1CCCN1C(=O)[C@@H]1CCC(=O)N1)C(=O)NCC(=O)N[C@@H](CC(C)C)C(=O)N[C@@H](CCSC)C(N)=O ([pGlu]PSKDAFIGLM-NH2) | inactive | –
Oc1ccc(-c2ccc(O)cc2)cc1 | inactive | –
CC[N+](C)(CC)CCOC(=O)C(O)(c1ccccc1)C1CCCCC1 (stereo unspecified) | inactive | –
CSc1ccc(C(=O)c2[nH]c(=O)[nH]c2C)cc1 | inactive | –
NS(=O)(=O)c1cc(C(=O)O)cc(N2CCCC2)c1Oc1ccccc1 | inactive | –
C[C@@H]1C[C@H]2[C@@H]3C[C@H](F)C4=CC(=O)C(Cl)=C[C@]4(C)[C@@]3(F)[C@@H](O)C[C@]2(C)[C@@]1(O)C(=O)CO | inactive | –
OC[C@H]1O[C@@H](O[C@@H]2[C@@H](CO)O[C@](O)(CO)[C@H]2O)[C@H](O)[C@@H](O)[C@H]1O | inactive | –
CCOC(=O)CC(C)=O | inactive | –
CC1(C)[C@@H](OC(=O)CCC(=O)O)CC[C@]2(C)[C@H]3C(=O)C=C4[C@@H]5C[C@@](C)(C(=O)O)CC[C@]5(C)CC[C@@]4(C)[C@]3(C)CC[C@@H]12 | inactive | –
COC(=O)C[C@](O)(CCCC(C)(C)O)C(=O)O[C@@H]1C(OC)=CC23CCCN2CCc2cc4c(cc2[C@H]13)OCO4 (stereo partly specified) | inactive | –
CCOC(=O)O[C@]1(C(=O)COC(=O)CC)CC[C@H]2[C@@H]3CCC4=CC(=O)C=C[C@]4(C)[C@H]3[C@@H](O)C[C@@]21C | inactive | –
CC(C)CC(O)CC(C)C | inactive | –
CC(=O)Nc1ccc(OC(C)=O)cc1 | inactive | –
CN1C(C)(C)CCCC1(C)C | inactive | –
O=[Se](O)O | inactive | –
CC(=O)O[C@H]1C[C@@H]2CC[C@@H]3[C@H](CC[C@@]4(C)[C@H]3C[C@H](N3CC[N+](C)(C)CC3)[C@@H]4OC(C)=O)[C@@]2(C)C[C@@H]1N1CC[N+](C)(C)CC1 | inactive | –
CC(C)CNCC(C)C | inactive | –
CCC(O)C(C)(C)C (stereo unspecified) | inactive | –
C[C@H](CCC(=O)O)[C@H]1CC[C@H]2[C@@H]3CC[C@@H]4C[C@H](O)CC[C@]4(C)[C@H]3C[C@H](O)[C@]12C | inactive | 84.4 µM (active)
O=C(O)CCC(=O)Nc1ccc(S(=O)(=O)Nc2nccs2)cc1 | inactive | –
